From PubChem BioAssay (EPA / NIEHS) come the findings set out here.

Where “and” joins values, the source holds several entries; their conditions need not be identical. Equal entries are not always repeated. The source holds several records for some structures; these can differ, active in one and inactive in another. Calls of active or inactive are those of the source. The calls were made as follows: active = hit-call score of the fitted dose curve at least 0.9, where 1 is the maximum; inactive = score below 0.9.

Read-out in assay [1]: Tissue Factor, F3 (gene 2152)
Nature of the assay: BSK_CASM3C_TissueFactor: BioMAP Diversity Plus: CASM3C Assay for Tissue Factor Biomarker Activity (AID 2283052).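 Also: cell surface tissue factor protein level read by ELISA.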 Conditions: primary human coronary artery smooth muscle cells; actives raise or lower the signal.

Read-out in assay [2]: Interferon-gamma inducible Protein 10 (IP10), CXCL10 (gene 3627)
The assay is described as follows: BSK_hDFCGF_IP10: BioMAP Diversity Plus: hDFCGF Assay for Interferon-gamma inducible Protein 10 (IP10) Biomarker Activity (AID 2283053). Conditions: primary human foreskin fibroblasts; actives raise or lower the signal. The gist of the method:
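Human foreskin fibroblast primary cells (hDFCGF system) were dosed with chemical and assayed at 24 h; IP-10 measured by ELISA. Activity fitted bidirectionally relative to DMSO negative control as baseline.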

Read-out in assay [3]: Urokinase-type plasminogen activator receptor (uPAR), PLAUR (gene 5329)
Nature of the assay: BSK_CASM3C_uPAR: BioMAP Diversity Plus: CASM3C Assay for Urokinase-type plasminogen activator receptor (uPAR) Biomarker Activity (AID 2283054).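 Also: cell-surface uPAR protein level quantified by ELISA.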 The settings on record: primary human coronary artery smooth muscle cells; actives raise or lower the signal.

Read-out in assay [4]: Vascular cell adhesion molecule 1 (VCAM1), VCAM1 (gene 7412)
Nature of the assay: BSK_CASM3C_VCAM1: BioMAP Diversity Plus: CASM3C Assay for Vascular cell adhesion molecule 1 (VCAM1) Biomarker Activity (AID 2283055).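 Also: VCAM-1 protein level quantified by ELISA on the cells.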 Conditions: primary human coronary artery smooth muscle cells; actives raise or lower the signal.

Read-out in assay [5]: Collagen III, COL3A1 (gene 1281)
The assay is described as follows: BSK_hDFCGF_CollagenIII: BioMAP Diversity Plus: hDFCGF Assay for Collagen III Biomarker Activity (AID 2283056). The settings on record: primary human foreskin fibroblasts; actives raise or lower the signal. The gist of the method: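 Human foreskin primary fibroblasts were exposed to test chemicals for 24 h, after which collagen III was quantified by ELISA. Activity was fitted bidirectionally against DMSO as negative control and baseline.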

Read-out in assay [6]: Epidermal growth factor receptor (EGFR), EGFR (gene 1956)
The assay is described as follows: BSK_hDFCGF_EGFR: BioMAP Diversity Plus: hDFCGF Assay for Epidermal growth factor receptor (EGFR) Biomarker Activity (AID 2283057). The settings on record: primary human foreskin fibroblasts; actives raise or lower the signal. A digest of the protocol: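 Primary human foreskin fibroblasts were exposed to compound for 24 h, after which cell-surface EGFR was quantified by ELISA. Activity was fitted bidirectionally against the DMSO negative control as baseline.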

Read-out in assay [7]: Interleukin-8 (IL8), CXCL8 (gene 3576)
The assay is described as follows: BSK_hDFCGF_IL8: BioMAP Diversity Plus: hDFCGF Assay for Interleukin-8 (IL8) Biomarker Activity (AID 2283058). Conditions: primary human foreskin fibroblasts; actives raise or lower the signal. The gist of the method:
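hDFCGF human dermal fibroblasts; 24 h chemical exposure; IL-8 by ELISA; bidirectional curve fit vs DMSO baseline; gain or loss of signal scored.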

Assay [8] is described as follows: BSK_hDFCGF_Proliferation: Cell Proliferation Assessment in the BioMAP Diversity Plus: hDFCGF Assay (AID 2283059).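 Also: curves fitted for both rise and fall of signal versus DMSO baseline.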 The settings on record: primary human foreskin fibroblasts. A digest of the protocol:
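Total protein read at 560 nm after 0.1% SRB staining of TCA-fixed human skin fibroblasts, […]. Activity is fitted in both directions relative to DMSO as baseline.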

Read-out in assay [9]: Macrophage colony-stimulating factor (MCSF), CSF1 (gene 1435)
The assay is described as follows: BSK_hDFCGF_MCSF: BioMAP Diversity Plus: hDFCGF Assay for Macrophage colony-stimulating factor (MCSF) Biomarker Activity (AID 2283060). Conditions: primary human foreskin fibroblasts; actives raise or lower the signal. The gist of the method: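 Human foreskin primary fibroblasts were treated with test chemical for 24 h, and M-CSF was then measured by ELISA. Data were fitted bidirectionally against DMSO as the negative control and activity baseline.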

Assay [10] is described as follows: BSK_hDFCGF_SRB: Viability Assessment in the BioMAP Diversity Plus: hDFCGF Assay (AID 2283061).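 Also: cells exposed to compound for 24 h before the read.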 The settings on record: primary human foreskin fibroblasts. A digest of the protocol: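 Human foreskin primary fibroblasts were treated with compound and assessed 24 h after dosing. Total protein was measured by sulforhodamine B staining (0.1% SRB after 10% TCA fixation, 560 nm read) as a cytotoxicity marker, with bidirectional fitting against DMSO baseline.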

Read-out in assay [11]: TIMP metallopeptidase inhibitor 1 (TIMP1), TIMP1 (gene 7076)
Nature of the assay: BSK_hDFCGF_TIMP1: BioMAP Diversity Plus: hDFCGF Assay for TIMP metallopeptidase inhibitor 1 (TIMP1) Biomarker Activity (AID 2283062). Conditions: primary human foreskin fibroblasts; actives raise or lower the signal. The gist of the method: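 Primary human foreskin fibroblasts in the hDFCGF system were dosed with compound for 24 h, then TIMP-1 was measured by ELISA. Activity was fitted bidirectionally relative to DMSO control; parallel SRB staining assessed cytotoxicity.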

Read-out in assay [12]: Monokine induced gamma interferon (MIG), CXCL9 (gene 4283)
The assay is described as follows: BSK_hDFCGF_MIG: BioMAP Diversity Plus: hDFCGF Assay for Monokine induced gamma interferon (MIG) Biomarker Activity (AID 2283063). Conditions: primary human foreskin fibroblasts; actives raise or lower the signal. A digest of the protocol:
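ELISA read-out of MIG from primary human dermal fibroblasts 24 h post-dosing. Gain or loss of signal fitted bidirectionally, DMSO as baseline.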

Read-out in assay [13]: Matrix Metallopeptidase 1 (MMP1), MMP1 (gene 4312)
The assay is described as follows: BSK_hDFCGF_MMP1: BioMAP Diversity Plus: hDFCGF Assay for Matrix Metallopeptidase 1 (MMP1) Biomarker Activity (AID 2283064). The settings on record: primary human foreskin fibroblasts; actives raise or lower the signal. The gist of the method: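 hDFCGF primary fibroblasts (human foreskin); chemical added; 24 h; MMP1 by ELISA; bidirectional fit vs DMSO.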

Read-out in assay [14]: Vascular cell adhesion molecule 1 (VCAM1), VCAM1 (gene 7412)
Nature of the assay: BSK_hDFCGF_VCAM1: BioMAP Diversity Plus: hDFCGF Assay for Vascular cell adhesion molecule 1 (VCAM1) Biomarker Activity (AID 2283065).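 As to AC50: VCAM-1 protein level quantified by ELISA after 24 h chemical exposure.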 The settings on record: primary human foreskin fibroblasts; actives raise or lower the signal. A digest of the protocol: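 Primary human foreskin fibroblasts (hDFCGF system) were dosed with chemical and VCAM-1 was measured by ELISA 24 h later. Bidirectional curve fitting used DMSO as negative control and activity baseline.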

Read-out in assay [15]: Plasminogen activator inhibitor-1 (PAI1), SERPINE1 (gene 5054)
Nature of the assay: BSK_hDFCGF_PAI1: BioMAP Diversity Plus: hDFCGF Assay for Plasminogen activator inhibitor-1 (PAI1) Biomarker Activity (AID 2283066). Conditions: primary human foreskin fibroblasts; actives raise or lower the signal. A digest of the protocol: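 Human foreskin fibroblasts in the hDFCGF system were dosed with compound for 24 h; PAI-1 was quantified by ELISA. Bidirectional curve fitting used DMSO as negative control and baseline.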

Read-out in assay [16]: Intercellular Adhesion Molecule 1 (ICAM1), ICAM1 (gene 3383)
The assay is described as follows: BSK_KF3CT_ICAM1: BioMAP Diversity Plus: KF3CT Assay for Intercellular Adhesion Molecule 1 (ICAM1) Biomarker Activity (AID 2283067). The settings on record: primary human keratinocytes with fibroblasts; actives raise or lower the signal. The gist of the method:
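Human keratinocyte plus foreskin fibroblast primary co-culture was exposed to chemical for 24 h. ICAM-1 was then quantified by ELISA, and the data were fit bidirectionally against DMSO as the negative control and baseline.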

Read-out in assay [17]: Interferon-gamma inducible Protein 10 (IP10), CXCL10 (gene 3627)
Nature of the assay: BSK_KF3CT_IP10: BioMAP Diversity Plus: KF3CT Assay for Interferon-gamma inducible Protein 10 (IP10) Biomarker Activity (AID 2283068). The settings on record: primary human keratinocytes with fibroblasts; actives raise or lower the signal. The gist of the method:
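Human keratinocyte plus foreskin fibroblast primary co-culture exposed to test chemical for 24 h; IP-10 measured by ELISA. Concentration-response fitted bidirectionally against DMSO control as baseline.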

Assay [18] can be described thus: BSK_KF3CT_SRB: Viability Assessment in the BioMAP Diversity Plus: KF3CT Assay (AID 2283069).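 Also: fitted for both signal gain and loss against DMSO baseline.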 Conditions: primary human keratinocytes with fibroblasts. The gist of the method: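 Keratinocytes co-cultured with foreskin fibroblasts (human primary); chemical added, 24 h; fix 10% TCA, stain 0.1% SRB, A560. Bidirectional fit vs DMSO.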
Read-out in assay [19]: Interleukin-1 alpha (IL1a), IL1A (gene 3552)
Nature of the assay: BSK_KF3CT_IL1a: BioMAP Diversity Plus: KF3CT Assay for Interleukin-1 alpha (IL1a) Biomarker Activity (AID 2283070). The settings on record: primary human keratinocytes with fibroblasts; actives raise or lower the signal. The gist of the method:
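Chemicals were dosed onto co-cultured human keratinocytes and foreskin fibroblasts, IL-1a was quantified by ELISA at 24 h, and activity was fitted in both directions relative to DMSO controls.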

Read-out in assay [20]: TIMP metallopeptidase inhibitor 2 (TIMP2), TIMP2 (gene 7077)
The assay is described as follows: BSK_KF3CT_TIMP2: BioMAP Diversity Plus: KF3CT Assay for TIMP metallopeptidase inhibitor 2 (TIMP2) Biomarker Activity (AID 2283071). Conditions: primary human keratinocytes with fibroblasts; actives raise or lower the signal. The gist of the method: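 Human primary keratinocyte/foreskin fibroblast co-culture dosed with chemical and sampled at 24 h. TIMP-2 levels quantified by ELISA; bidirectional fitting against DMSO negative control as baseline.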

In the case of `O=C(Nc1ccccc1)c1ccccc1I`, the outcome in [1], in [2], in assay [3], in assay [4], in assay [5] and in [6] was inactive. The outcome in assay [7], in [8], in assay [9], in [10], in assay [11] and in assay [12] was inactive. In addition, the result in assay [13], in assay [14], in [15], in assay [16], in [17] and in [18] was inactive. Further, the outcome in assay [19] and in assay [20] was inactive.

For `Cc1cccc(N)c1N`, the outcome in assay [1], in assay [2], in assay [3], in [5], in [6] and in assay [7] was inactive. The result in assay [8], in assay [10], in [11], in assay [12], in assay [13] and in assay [14] was inactive. Besides, the result in assay [15], in assay [17], in assay [18], in assay [19] and in [20] was inactive. Further, the AC50 in assay [4] is 13.8 µM (active); in [9], 853 nM (active); in [16] it was 9.01 µM (active).

For the compound `O=C(O)C1C2CCC(O2)C1C(=O)O` (stereo not drawn), the result in [1], in assay [2], in [3], in assay [4], in assay [6] and in assay [7] was inactive. The outcome in assay [9], in assay [10], in assay [11], in [12], in [13] and in assay [16] was inactive. Moreover, the outcome in assay [17], in [18], in [19] and in assay [20] was inactive. Also, the concentration at half-maximal activity (AC50) in [5] is 24.3 µM (active); in assay [8], 18.6 µM (active); in [14], 18.6 µM (active); in assay [15], 6.83 µM (active).

For the compound `CCNS(=O)(=O)C(F)(F)C(F)(F)C(F)(F)C(F)(F)C(F)(F)C(F)(F)C(F)(F)C(F)(F)F`, the outcome in assay [1], in assay [3], in [6], in assay [7], in assay [11] and in assay [13] was inactive. Besides, the result in assay [16], in assay [18], in assay [19] and in [20] was inactive. In addition, the half-maximal activity concentration (AC50) in assay [2] is 18 µM (active) and 20.9 µM (active) and 19.8 µM (active); in [4] it was 9.52 µM (active) and 11.7 µM (active) and 5.95 µM (active); in [5], 5.82 µM (active) and 18.6 µM (active) and 22 µM (active); in assay [6], 31.3 µM (active) and 48.5 µM (active); in assay [7], 55.1 µM (active) and 46.4 µM (active); in [8] it was 17.5 µM (active) and 14.4 µM (active) and 19.4 µM (active). Besides, the AC50 was 17 µM (active) and 22.2 µM (active) and 28.5 µM (active) in assay [9]; 28.8 µM (active) and 44.8 µM (active) and 47.8 µM (active) in assay [10]; 47.2 µM (active) and 53.5 µM (active) in assay [11]; 19.3 µM (active) and 28.3 µM (active) and 36 µM (active) in [12]; 49.2 µM (active) and 49.6 µM (active) in [13]; 5.73 µM (active) and 13.5 µM (active) in [14]. For the same compound, the AC50 was 30.1 µM (active) and 23.3 µM (active) and 47.3 µM (active) in [15]; 46.2 µM (active) in assay [16]; 20.9 µM (active) and 30.5 µM (active) and 43.7 µM (active) in assay [17]; 46.1 µM (active) in assay [18]; 41.5 µM (active) and 47.7 µM (active) in assay [19]; 48.2 µM (active) and 54.7 µM (active) in assay [20].

`CCCCCCCCCCCCCN1CC(C)OC(C)C1` (stereo not drawn): the outcome in assay [1], in [2], in [3], in assay [4], in [5] and in assay [6] was inactive. Besides, the outcome in assay [7], in [9], in assay [10], in assay [11], in assay [12] and in assay [13] was inactive. Also, the outcome in assay [14], in assay [15], in assay [16], in [17], in assay [18] and in assay [19] was inactive. Also, in assay [20], the result was inactive. In addition, the AC50 in assay [8] is 0.541 µM (active).

What is called AC50 is the midpoint of the concentration-response curve, whichever way the signal moves.
